Most compounds without a hit are left out; they make up all but 7.6% or so of the library.
Cav32 inh = Cav3.2 calcium influx blockers – cell-based, Fluo-4 calcium fluorescence, FDSS, MLSMR library, primary screen; Cav3.2-expressing cells; active compounds read low; B-score at 10 µM; 100,000 compounds, 4% hits; AID 449739, 2010;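 active = single-dose well whose peak fluorescence ratio is a statistical outlier from its plate by either plate-standardised score or position-corrected B-score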
PLAP activator = PLAP enzyme activators, biochemical, luminescence, HTS; purified PLAP enzyme, luminescent substrate read-out; active compounds read high; Alkaline phosphatase, placental type (Homo sapiens), P05187; 96,000 compounds, 1.2% hits; activation fold at 20 µM; in the data active = activation fold above about 2
M1 antag = antagonists of rat M1 muscarinic receptor; B-score at 10 µM; CHO-M1 cells, Fluo-4 calcium, ACh EC80 antagonist mode; active compounds read low; Muscarinic acetylcholine receptor M1 (Rattus norvegicus), P08482; 64,000 compounds, 3.4% hits; AID 628, 2007;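 active = calcium fluorescence response, raw or row-and-column corrected B-score, differing from the plate sample mean either way at a set confidence level, mostly lower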
M1 ag = M1 muscarinic receptor agonists, primary screen, CHO-M1 cells, Fluo-4 calcium, agonist mode. 64,000 compounds, 3% hits. AID 626, 2007. Muscarinic acetylcholine receptor M1. Fluo-4 calcium fluorescence; active compounds read high. B-score at 10 µM;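 active = fluorescence rise, raw or as B-score row- and column-corrected plate score, outside the 99.7% band of its plate's samples, either direction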
M1 ag confirm = rat M1 muscarinic receptor agonists, confirmation, CHO-M1 cells, Fluo-4 calcium, duplicate retest; shares compounds with M1 ag; Fluo-4 calcium fluorescence, agonist mode; actives lie on both sides; fluorescence change (max-min) at 10 µM; 1,700 compounds, 19% hits;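 active = fluorescence change differs from the solvent-only DMSO control mean at a set confidence level in both duplicate runs; inconclusive = differs from solvent-only control mean in just one of two runs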;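 also: an EC20 dose of acetylcholine follows compound addition during the same imaging run; raw fluorescence intensity difference in instrument units with no normalization to controls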
M4 agonist ctr = agonist activity at rat M4 receptor, confirmation, counter-screen for M1 allosteric modulator project, cell-based, agonist mode. CHO M4/Gqi5 cells, Fluo-4 calcium fluorescence; actives lie on both sides. AID 1741, 2009. 1,700 compounds, 9% hits. shares compounds with M1 ag. fluorescence change (max-min) at 10 µM;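 active = fluorescence change differing from the plate's solvent-only control wells at 99.7% confidence in both duplicates, whether higher or lower; inconclusive = differs from solvent controls in only one of two duplicates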
Starred values were filed as active, the others as inactive; ? = inconclusive; nt = no result shown.

SMILES	Cav32 inh	PLAP activator	M1 antag	M1 ag	M1 ag confirm	M4 agonist ctr
Cc1ccc(NC(=O)C2C3/C=C\CCCCC32)cc1C (stereo not drawn)	1.32	1	nt	nt	nt	nt
Cn1c2ccccc2c2c(C(=O)NCC3CCCO3)cn(C3CCCC3)c(=O)c21 (stereo not drawn)	1.09	1.5	0.00606	8.85*	-9.8	-63.5
COCC(=O)Nc1ccc(N(C)C)cc1	0.0153	0.8	-0.0151	-2.91*	-33.4*	-71.4
CCCc1cc(=O)oc2cc3occ(C)c3cc12	-2.44	1	-1.1	2.72*	-25.9	?
CCC1CCCCN1C(=O)CSc1nnc(-c2cccc(Cl)c2)o1 (stereo not drawn)	-2.31	1.4	0.233	2.47*	-12.3	-22.9
O=C(Nc1cccc(-c2cn3ccsc3n2)c1)c1ccccc1	1.08	1.4	-0.732	0.471	nt	nt
CCN(CC)S(=O)(=O)c1cccc(S(=O)(=O)N2CCCCC2)c1	-0.0141	1	nt	nt	nt	nt
O=C(N1CCCC1)n1c(Cc2ccccc2)nc2ccccc21	-0.0423	0.8	1.35	6.38*	?	-82.3*
N=c1nc(N2CCCCC2)cc(N)n1O	0.0978	nt	-0.316	10.1*	-4.37	-26.4
CCC(=O)N1CCN(c2ccccc2NC(=O)COc2ccccc2Cl)CC1	-3.41	1.5	-0.494	4.28*	?	-74.9
CC1CCCN(C(=O)c2cc(F)c(F)cc2Cl)C1 (stereo not drawn)	0.0219	0.9	-0.0184	-0.114	nt	nt
CNC(=O)c1cc2ccc(OC)cc2oc1=O	-0.221	0.9	-2.31*	3.77*	132*	92.8
CCN=c1sc(C(=O)NCCc2ccccc2)cc(=O)n1CC	-0.122	0.9	-2.94*	12.1*	-7.17	-14.9
Cc1ccc(NC(=O)Nc2ccc3c(c2)N(C)C(=O)CS3)cc1C	-0.639	1.3	nt	nt	nt	nt
O=C(Nc1ccccc1)N1CCN(c2nc3ccccc3s2)CC1	-2.99	0.8	1.21	4.66*	-5.79	-12.9
COc1cccc(OCCOc2ccccc2OC(C)C)c1	-1.67	1	nt	nt	nt	nt
CCOc1ccc(C2C(C#N)=C(N)N3C(=C2C#N)Sc2ccccc23)cc1 (stereo not drawn)	-1.29	1.1	-0.441	9.91*	?	?
Cc1ccsc1C1C=C(c2cccc(Br)c2)Nc2ncnn21 (stereo not drawn)	-4.56	1.1	-0.925	33.6*	836*	793*
C=C1[C@@H](OC(C)=O)CC[C@]2(C)[C@@H]1C[C@@H]1C[C@H](OC(C)=O)C(C)=C([C@@H](OC(C)=O)[C@@H]2OC(C)=O)C1(C)C	0.399	nt	nt	nt	nt	nt
O=C(Nc1ccccc1N1CCN(C(=O)c2ccc(Cl)cc2)CC1)c1ccc2c(c1)OCO2	-1.36	1.5	0.0137	-2.21*	-25.7	-28.3
N=c1c(C(=O)NCc2ccco2)cc2c(=O)n3ccccc3nc2n1CCc1ccccc1	-2.06	1.6	0.498	9.59*	38.7	3.59
CCCC(=O)N=C1SC2CS(=O)(=O)CC2N1c1ccc(C(C)=O)cc1 (stereo not drawn)	-0.129	1.1	0.0219	-0.46	nt	nt
Cc1ccc(S(=O)(=O)NC(CC(=O)O)c2ccccc2)c(C)c1 (stereo not drawn)	nt	1.1	0.603	0.12	nt	nt
CCCC1CCc2c(sc(NC(=O)OCC)c2C#N)C1 (stereo not drawn)	0.0313	nt	nt	nt	nt	nt
Cc1cc(N2CCN(S(=O)(=O)c3ccc(Cl)cc3)CC2)c2ccccc2n1	-1.9	1.9	-7.43*	5.23*	-9.99	-16
SMILES	Cav32 inh	PLAP activator	M1 antag	M1 ag	M1 ag confirm	M4 agonist ctr
Cc1csc(SCCn2c(N3CCN(c4ccccc4)CC3)nc3c2c(=O)[nH]c(=O)n3C)n1	1.2	1.3	-2.47*	5.38*	?	-56.7
COc1cc(/C=C(\C#N)c2nc3ccccc3[nH]2)c([N+](=O)[O-])cc1OCc1ccccc1	-1.95	0.9	nt	nt	nt	nt
Cc1ccc(N2C(=O)N(CC(=O)N3CCCc4ccccc43)C(=O)C2C)cc1 (stereo not drawn)	-0.366	1	nt	nt	nt	nt
COC(=O)c1cn(NC(=O)c2cccc(OC)c2)c(=O)c2ccccc12	-0.00382	1.1	nt	nt	nt	nt
CCOC(=O)C1CCN(C(=O)C2c3ccccc3C(=O)N(C)C2c2ccc(OC)cc2)CC1 (stereo not drawn)	2.17	1.5	-0.71	10.1*	?	-38.7
O=C(Nc1ccccc1)Nc1ccc(S(=O)(=O)N2CCCCC2)cc1	-2.45	1	-0.67	3.49*	-13.8	-28.1
CC#CCN(CC#CC)S(=O)(=O)c1ccc(-n2cnnn2)c(OC)c1	-0.0115	1	0.379	1.76	nt	nt
CCOC(=O)C1CCCN(c2c(NCCc3ccc(S(N)(=O)=O)cc3)c(=O)c2=O)C1 (stereo not drawn)	1.19	0.8	-1.16	2.26*	-10.7	-14.1
O=C1OCc2cc(NS(=O)(=O)c3cccs3)ccc21	0.299	1.1	0.613	0.391	nt	nt
Cc1cc(C)cc(N2CCCn3c2nc2c3c(=O)n(CCN3CCOCC3)c(=O)n2C)c1	1.96	1.5	-0.00241	2.57	nt	nt
O=C(O)CNS(=O)(=O)c1ccc(F)cc1	-0.103	1.1	0.107	0.156	nt	nt
COc1cc(N)ccc1Cc1ccc(N)cc1OC	-0.115	0.8	1.06	3.65*	-18.8	-26.7
CCCCNC(=O)Cn1c(=O)oc2cc(S(=O)(=O)N3CC(C)CC(C)C3)ccc21 (stereo not drawn)	-0.193	1	nt	nt	nt	nt
Cc1ccc(-c2nc(CS(=O)CC(=O)NCc3ccccc3)c(C)o2)cc1 (stereo not drawn)	-1.67	1.1	0.227	-0.157	nt	nt
COC(=O)C(C)n1cnc2c(cnn2-c2ccc(Cl)cc2)c1=O (stereo not drawn)	0.698	0.8	-0.169	4.63*	-5.04	-42.6
Cn1cc([N+](=O)[O-])c(C(=O)Nc2cc(Oc3cccnc3)cc([N+](=O)[O-])c2)n1	0.0706	0.9	nt	nt	nt	nt
COc1ccccc1N1CCN(C(=O)CCCC2=NS(=O)(=O)c3ccccc3N2)CC1	nt	1.1	-0.00139	3.16*	-21.5*	-54.1
CC(=O)N1CCc2cc(C(=O)CN3CCN(c4cccc(Cl)c4)CC3)ccc21	0.33	1.4	-2.97*	5.86*	21.7	15.8
CCC(C)NS(=O)(=O)c1ccc(OCC(=O)N2CCCC2)cc1 (stereo not drawn)	-0.123	nt	nt	nt	nt	nt
O=C(CSc1nnnn1-c1ccc(Cl)cc1)NC(=O)Nc1ccc2c(c1)OCCO2	0.987	nt	-0.0217	0.05	nt	nt
Cc1ccc(N2CC(C(=O)Nc3ccccn3)CC2=O)cc1 (stereo not drawn)	-0.775	0.9	0.309	4.57*	?	-80.2
Clc1ccc(CCNc2ncnc3nc[nH]c23)cc1	-0.000833	1.6	-2.56*	14.9*	?	?
CCCCOc1ccc(S(=O)(=O)N2CCCCCC2)cc1	-2.38	0.8	-0.32	0.111	nt	nt
